Measurements reported in PubChem BioAssay (NCATS).
Values joined by “and” are separate entries in the source; they are usually repeats but may differ in a detail not shown here. Equal values may be shown once. Records with an inconclusive call do not appear. Values without a mark were called inactive. Active and inactive are the calls of the source. Unless noted, calls come from the whole dose curve.

test system: not listed separately; test: AP1 Signaling Pathway (AID 357; active = well fitted curve in either direction with a large enough effect, not every such curve was filed as active;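 note: ME-180 reporter cells stimulated with EGF at its EC50 level; % is set by controls: 0 for no effect and ±100 for the full control effect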); settings: ME-180 (cervical carcinoma) AP-1-bla reporter, EGF-induced, beta-lactamase ratio, 5 h; at 17.2 µM (top of the series) unless noted
Procedure, shortened: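 Read-out was the 460nm/530nm emission ratio (excitation 405nm) after CCF4 loading for 2.5 hours at room temperature. Cells carried an AP-1-driven beta-lactamase reporter, were stimulated with EC50 EGF plus compound for 5 hours, and AC50 values came from titrations.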

Compound	activity change, negative = inhibition
Nc1[nH]c(=O)ncc1F	0.602%
C1CCC(C(CC2CCCCN2)C2CCCCC2)CC1 (configuration not stated)	22.4%
O=C(O)c1cn(C2CC2)c2cc(N3CCNCC3)c(F)cc2c1=O	3.13%
COc1cc([C@@H]2c3cc4c(cc3[C@H](O)[C@H]3COC(=O)[C@H]23)OCO4)cc(OC)c1OC	20.7%
CCn1cc(C(=O)O)c(=O)c2cc(F)c(N3CCNCC3)cc21	-6.52% and 0.998%
NS(=O)(=O)c1cc2c(cc1Cl)NC(C(Cl)Cl)NS2(=O)=O (configuration not stated)	12.3%
COc1cc2ncnc(Nc3cccc(Cl)c3)c2cc1OC	-106% [at 38 µM] (active)
CC(C)(Sc1cc(C(C)(C)C)c(O)c(C(C)(C)C)c1)Sc1cc(C(C)(C)C)c(O)c(C(C)(C)C)c1	1.37%
CCN(CC)CC#CCOC(=O)C(O)(c1ccccc1)C1CCCCC1 (configuration not stated)	-4.6%
CCC(=O)O[C@]1(C(=O)CCl)[C@@H](C)C[C@H]2[C@@H]3CCC4=CC(=O)C=C[C@]4(C)[C@@]3(F)[C@@H](O)C[C@@]21C	3.85%
Clc1ccccc1CN1CCc2sccc2C1	-15.6% and -18.3%
Cn1c(=O)c2c(ncn2CC(O)CO)n(C)c1=O (configuration not stated)	2.4%
Nc1nc(F)nc2c1ncn2[C@@H]1O[C@H](CO)[C@@H](O)[C@@H]1O	-4.13%
N[C@@H](C(=O)N[C@@H]1C(=O)N2C(C(=O)O)=C(Cl)CS[C@H]12)c1ccccc1	0.208%
COc1ccccc1OCC(O)COC(N)=O (configuration not stated)	9.66%

target: Cytochrome P450 1A2 (Homo sapiens) (UniProt P05177); test: p450-cyp1a2 (AID 410); settings: recombinant CYP1A2, luciferin-ME demethylation, luminescence; series mostly up to 25.6 µM; note: potency is the fitted concentration of half-maximal effect;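 for activity change, negative = inhibition: -100% = full effect of reference inhibitor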
Procedure, shortened: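 Luminescent readout of luciferin formed from Luciferin-ME by human CYP1A2; data normalized against complete inhibition by 57 uM furafylline. Enzyme 20nM, substrate 100uM at Km, 100mM KPO4 buffer, 60 min reaction at room temperature.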

Chain of Cytochrome P450 1A2 (Homo sapiens) (P05177 whole entry, looked up): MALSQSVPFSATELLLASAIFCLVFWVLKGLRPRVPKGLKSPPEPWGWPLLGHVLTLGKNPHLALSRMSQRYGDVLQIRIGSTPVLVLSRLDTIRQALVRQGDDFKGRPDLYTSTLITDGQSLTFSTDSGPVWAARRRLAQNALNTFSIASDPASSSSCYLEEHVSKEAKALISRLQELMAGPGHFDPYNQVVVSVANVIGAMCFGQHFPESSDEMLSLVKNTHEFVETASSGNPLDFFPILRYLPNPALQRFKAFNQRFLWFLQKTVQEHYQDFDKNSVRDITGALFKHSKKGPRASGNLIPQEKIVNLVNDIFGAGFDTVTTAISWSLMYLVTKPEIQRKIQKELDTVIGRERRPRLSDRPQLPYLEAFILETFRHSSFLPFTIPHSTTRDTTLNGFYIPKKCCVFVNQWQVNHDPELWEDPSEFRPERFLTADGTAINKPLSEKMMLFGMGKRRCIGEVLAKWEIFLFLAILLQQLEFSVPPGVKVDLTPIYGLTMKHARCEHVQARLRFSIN

Compound	Potency
O=c1oc2c(O)c(O)cc3c(=O)oc4c(O)c(O)cc1c4c23	15.8 µM (active)
O=C(O)c1cccnc1	inactive
CC1=CC(=O)c2ccccc2C1=O	0.158 µM (active)

test system: not listed separately; test: Cell Viability - BJ (AID 421); settings: BJ fibroblast viability, qHTS;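 note: potency is the fitted concentration of half-maximal effect; cells exposed to compound for 40 hours at 37 °C before readout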
Procedure, shortened: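 Cytotoxicity in human BJ foreskin fibroblasts is scored as loss of cellular ATP after a 40-hour exposure, measured by luciferase luminescence. Controls are DMSO and 100 uM tamoxifen.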

Compound	Potency
Cc1ccnc2c1NC(=O)c1cccnc1N2C1CC1	> 92 µM
CN(C)c1ccc(C(=C2C=CC(=[N+](C)C)C=C2)c2ccc(N(C)C)cc2)cc1	5.35 µM (active)
O=C(O)c1cc(=O)[nH]c(=O)[nH]1	> 92 µM
C[C@]12C=CC(=O)C=C1CC[C@@H]1[C@@H]2C(=O)C[C@@]2(C)[C@H]1CC[C@]2(O)C(=O)CO	> 92 µM
O=C(N[C@H](CO)[C@H](O)c1ccc([N+](=O)[O-])cc1)C(Cl)Cl	> 92 µM

test system: not listed separately; test: Cell Viability - Jurkat (AID 426;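 active = dose-dependent loss of cell ATP signal giving a full or clear fitted curve, ranked by lower potency value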; note: potency is the fitted concentration of half-maximal effect); settings: qHTS
Procedure, shortened: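 qHTS, 1536-well; Jurkat E6-1, 5000 cells/well, complete medium; cpd 40 hr, 37 °C; CellTiter-Glo 20 min RT; luminescence. AC50 by Hill fit.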

Compound	Potency
Cc1ccnc2c1NC(=O)c1cccnc1N2C1CC1	> 92 µM
CC(=O)Oc1ccccc1C(=O)Nc1ncc([N+](=O)[O-])s1	30.6 µM (active)
CN(C)c1ccc(C(=C2C=CC(=[N+](C)C)C=C2)c2ccc(N(C)C)cc2)cc1	2.75 µM (active)
O=C(O)c1cc(=O)[nH]c(=O)[nH]1	> 92 µM
C[C@]12C=CC(=O)C=C1CC[C@@H]1[C@@H]2C(=O)C[C@@]2(C)[C@H]1CC[C@]2(O)C(=O)CO	> 92 µM
O=C(N[C@H](CO)[C@H](O)c1ccc([N+](=O)[O-])cc1)C(Cl)Cl	> 92 µM

test system: not listed separately; test: Cell Viability - Hek293 (AID 427;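 active = compounds whose dose-response curve shows a full or clear partial loss of cell viability, called from curve shape rather than a numeric limit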;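 note: potency is the fitted concentration of half-maximal effect; cells exposed to compound for 40 hours at 37 °C before reading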); settings: qHTS
Procedure, shortened: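 qHTS, human embryonic kidney (adenovirus-transformed) cells; 40 hr cpd, 37 °C; CellTiter-Glo ATP luminescence. Norm: DMSO = 0, 100 uM tamoxifen = 100% inhibition. Hill-fit AC50.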

Compound	Potency
Cc1ccnc2c1NC(=O)c1cccnc1N2C1CC1	> 92 µM
CC(=O)Oc1ccccc1C(=O)Nc1ncc([N+](=O)[O-])s1	32.6 µM (active)
CN(C)c1ccc(C(=C2C=CC(=[N+](C)C)C=C2)c2ccc(N(C)C)cc2)cc1	5.18 µM (active)
O=C(O)c1cc(=O)[nH]c(=O)[nH]1	> 92 µM
C[C@]12C=CC(=O)C=C1CC[C@@H]1[C@@H]2C(=O)C[C@@]2(C)[C@H]1CC[C@]2(O)C(=O)CO	> 92 µM
O=C(N[C@H](CO)[C@H](O)c1ccc([N+](=O)[O-])cc1)C(Cl)Cl	> 92 µM

test system: not listed separately; test: Cell Viability - HepG2 (AID 433); settings: qHTS;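 note: potency is the fitted concentration of half-maximal effect; potency for ATP loss meaning cytotoxicity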
Procedure, shortened: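 In this qHTS format, a 40 h, 37 °C compound incubation of HepG2 cells in complete medium precedes a 20 min CellTiter-Glo step at room temperature. Tamoxifen and doxorubicin serve as positive controls; Hill-equation fits yield AC50.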

Compound	Potency
Cc1ccnc2c1NC(=O)c1cccnc1N2C1CC1	> 92 µM
CN(C)c1ccc(C(=C2C=CC(=[N+](C)C)C=C2)c2ccc(N(C)C)cc2)cc1	8.58 µM (active)
O=C(O)c1cc(=O)[nH]c(=O)[nH]1	> 92 µM
C[C@]12C=CC(=O)C=C1CC[C@@H]1[C@@H]2C(=O)C[C@@]2(C)[C@H]1CC[C@]2(O)C(=O)CO	> 92 µM
N=C(N)c1ccc(OCCCCCOc2ccc(C(=N)N)cc2)cc1	> 92 µM
O=C(N[C@H](CO)[C@H](O)c1ccc([N+](=O)[O-])cc1)C(Cl)Cl	> 92 µM

test system: not listed separately; test: Cell Viability - MRC5 (AID 434); settings: MRC5 lung fibroblast viability, qHTS;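 note: potency is the fitted concentration of half-maximal effect; potency reflects cytotoxicity seen as loss of intracellular ATP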
Procedure, shortened: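 MRC5 normal human lung fibroblasts, 1500 cells/well, exposed to compound for 40 hr at 37 C. Cellular ATP was read by CellTiter-Glo luminescence; data normalized to DMSO and 100 uM tamoxifen, with AC50 from Hill fits.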

Compound	Potency
Cc1ccnc2c1NC(=O)c1cccnc1N2C1CC1	> 92 µM
CN(C)c1ccc(C(=C2C=CC(=[N+](C)C)C=C2)c2ccc(N(C)C)cc2)cc1	4.08 µM (active)
O=C(O)c1cc(=O)[nH]c(=O)[nH]1	> 92 µM
C[C@]12C=CC(=O)C=C1CC[C@@H]1[C@@H]2C(=O)C[C@@]2(C)[C@H]1CC[C@]2(O)C(=O)CO	> 92 µM
N=C(N)c1ccc(OCCCCCOc2ccc(C(=N)N)cc2)cc1	> 92 µM
O=C(N[C@H](CO)[C@H](O)c1ccc([N+](=O)[O-])cc1)C(Cl)Cl	> 92 µM
